The full list was thinned out, with hits kept by preference.
ER stress death = ER stress cell death inhibition; relative survival (cellular ATP), % at 15 µg/mL (by protocol); 0.33% of 48,000 active; CSM14.1 thapsigargin ER stress survival, ATP luminescence;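 active = survival measured by cellular ATP above 50% at 15 µg/ml in the first screen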;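 also: cell death triggered by about 15 µM thapsigargin; ATP read 24 h after thapsigargin was added; plate controls were thapsigargin with DMSO for no effect and DMSO without thapsigargin for full effect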
Numbers without * were called inactive.

SMILES | ER stress death
Cc1ccc(C2Nc3ccccc3NC3=C2C(=O)CC(c2ccc(Cl)cc2)C3)cc1[N+](=O)[O-] (centres undefined) | 7
COc1cc(/C=N/NS(=O)(=O)c2ccc3ccccc3c2)ccc1OCC(N)=O | 3
CC1(c2ccccc2)CC(C)(C)N(C(N)=O)c2ccccc21 (centres undefined) | 2
COc1ccc(OC)c(-c2nc(-c3ccccc3)c(-c3cccs3)[nH]2)c1 | 7
CCOc1ccccc1N1CCN(C(=O)c2cc(OC)c(OC)c(OC)c2)CC1 | -4
COc1ccc(C(=O)N2CCN(Cc3cccc(C)c3)CC2)cc1 | 9
CC(C)(C)c1ccc(C(=O)N2N=C(c3ccc([N+](=O)[O-])cc3)CC2(O)C(F)(F)F)cc1 (centres undefined) | 12
COC(=O)C1=C(C)NC(=O)NC1c1cccc(I)c1 (centres undefined) | 0
Cc1ccc(/C=C2\C(=O)NC(=S)N(c3ccc(C)cc3)C2=O)cc1 | 6
COc1ccc(/C=C(/c2ccccc2)c2nc3ccccc3[nH]2)cc1 | 51*
O=C1CC(c2ccccc2)CC2=C1C(c1cccc(Br)c1)Nc1ccccc1N2 (centres undefined) | 88*
CCOc1ccccc1N1CCN(C(=O)c2sc3ccccc3c2Cl)CC1 | 125*
CCC(C)c1ccc(OCCOc2ccc(/C=C3/SC(=S)N(C)C3=O)cc2OC)cc1 (centres undefined) | 89*
COc1ccc(C2CC(=O)C3=C(C2)Nc2ccccc2NC3c2ccccc2C(F)(F)F)cc1OC (centres undefined) | 124*
COc1ccc(N2C(=O)c3ccccc3NC2c2ccc(OC)c(CN3C(=O)c4ccccc4C3=O)c2)cc1 (centres undefined) | 10
FC(F)(F)c1ccc2nnc(-c3cc(Br)ccc3OCc3ccccc3)n2c1 | 2
COc1ccc(C(=O)NCCOc2ccccc2F)cc1OC | 10
COc1ccc(C(=O)N2c3ccccc3N(Cc3ccccc3)C(=O)C2(C)C)cc1 | 110*
NS(=O)(=O)c1cccc(NC(=O)c2cccs2)c1 | 0
CCOC(=O)C(=O)N1CCN(c2cccc(Cl)c2)CC1 | 1
CCOc1ccccc1CN(CCc1ccc2c(c1)OCO2)Cc1cc(OC)ccc1OC | 3
Clc1ccc(-c2nc(-c3ccc(Br)cc3)no2)c(Cl)c1 | 2
CCn1c2ccccc2c2cc(CN3CCN(Cc4ccc(OC)c(OC)c4OC)CC3)ccc21 | -4
Cc1ccccc1CN1CCN(C(=O)C(c2ccccc2)c2ccccc2)CC1 | 97*
COc1ccccc1C(=O)NN1C(=O)/C(=C/c2ccc([N+](=O)[O-])cc2)SC1=S | -3
SMILES | ER stress death
COc1ccc(-c2nc3ccccc3c(C(=O)Nc3ccc(C)cc3)c2C)cc1 | 3
O=C1CC(c2ccc(Cl)cc2)CC2=C1C(c1cccs1)Nc1ccccc1N2 (centres undefined) | 68*
COc1cc(OC)cc(C(=O)N2CCN(Cc3ccccc3C(F)(F)F)CC2)c1 | 73*
O=C(c1ccc(Cl)cc1)N1CCN(c2cccc(Cl)c2)CC1 | -4
COc1ccc(C(=O)Nc2ccccc2C(=O)O)cc1[N+](=O)[O-] | 2
COc1ccc(C(=O)N2CCN(Cc3cccc(C)c3)CC2)cc1OC | 2
Fc1ccc(COc2ccccc2/C=N/n2cnnc2)cc1 | 3
O=C(C(c1ccccc1)c1ccccc1)N1CCN(Cc2ccc(F)cc2)CC1 | 63*
COc1ccc(C2CC(=O)C3=C(C2)Nc2ccccc2NC3c2ccc(C(F)(F)F)cc2)cc1 (centres undefined) | 2
CCn1c2ccccc2c2cc(CN3CCN(Cc4ccc(OC)c(Br)c4)CC3)ccc21 | 2
O=C1S/C(=C/c2ccc(-c3ccc([N+](=O)[O-])cc3Cl)o2)C(=O)N1c1ccccc1 | 10
C#CCOc1ccc(/C=C(/C#N)C(=O)Nc2cccc(Br)c2)cc1OC | 0
C=CCNC(=O)COc1ccc(Br)cc1 | 13
O=C1CSc2ccc([N+](=O)[O-])cc2N1Cc1ccccc1F | 2
COc1ccccc1-c1nc(-c2cccc([N+](=O)[O-])c2)no1 | 6
CC1(C)C(=O)N(Cc2ccccc2)c2ccccc2N1C(=O)c1ccc([N+](=O)[O-])cc1 | 4
COc1ccc(C2CC(C(F)(F)F)n3ncc(C(=O)N(C)Cc4ccccc4)c3N2)cc1OC (centres undefined) | 82*
O=C1CC(c2ccccc2)CC2=C1C(c1ccc(F)c(Br)c1)Nc1ccccc1N2 (centres undefined) | 6
COc1ccc(C)cc1NC(=O)C(C)Oc1ccc(Cl)cc1C (centres undefined) | 1
COc1cc(C(=O)N2CCN(Cc3ccccc3C(F)(F)F)CC2)cc(OC)c1OC | 8
Cc1cc(N2C(=O)NC(=O)/C(=C\C=C\c3ccco3)C2=O)ccc1Br | 2
O=C(CSc1nnc(-c2ccco2)n1-c1ccccc1)NC(c1ccccc1)c1ccccc1 | 10
Nn1c(SCC(=O)O)nnc1-c1ccc(Br)cc1 | 10
Cc1ccccc1CN1CCN(C(=O)c2cccc(Cl)c2)CC1 | 2
NC(=O)c1cc(NC(=O)c2cc3ccccc3cc2O)ccc1Cl | 4
SMILES | ER stress death
CC(C)(C)c1ccc(C(=O)N2N=C(c3cccnc3)CC2(O)C(F)(F)F)cc1 (centres undefined) | 55*
COC(=O)c1ccc(/C=C2\SC(=O)N(NC(=O)c3ccc([N+](=O)[O-])cc3)C2=O)cc1 | 1
CCN1C(=O)/C(=C\c2cccc(C(F)(F)F)c2)SC1=S | 11
COc1ccc(C2CC(=O)C3=C(C2)Nc2ccccc2NC3c2c(F)cccc2F)cc1 (centres undefined) | 5
COc1cc(C2Nc3ccccc3NC3=C2C(=O)CC(c2ccc(Cl)cc2)C3)cc(OC)c1OC (centres undefined) | -1
CC1(C)OC2OC(C(=O)Nc3ccccc3)C3OC(C)(C)OC3C2O1 (centres undefined) | 1
O=C(Nc1cccc2ccccc12)C1C2CCC3C(CCC21)C3(Cl)Cl (centres undefined) | 2
COc1ccc(C2CC(=O)C3=C(C2)Nc2ccccc2NC3c2cc3c(cc2Cl)OCO3)cc1 (centres undefined) | 7
COc1ccc(C2Nc3ccccc3NC3=C2C(=O)CC(c2ccccc2)C3)cc1 (centres undefined) | 22
CCOc1cccc(C2Nc3ccccc3NC3=C2C(=O)CC(c2ccc(OC)cc2)C3)c1 (centres undefined) | 106*
COc1ccc(C2Nc3ccccc3NC3=C2C(=O)CC(c2ccccc2)C3)c(OC)c1 (centres undefined) | 7
CCOC(=O)C1=NN(C(=O)c2cccc(C)c2)C(O)(c2ccc(Cl)cc2)C1 (centres undefined) | 5
CCc1ccccc1NC(=O)COc1cccc(C)c1 | 2
CCOc1ccc(NC(=O)/C=C\C(=O)O)cc1 | -10
Cc1n(C)c2cccnc2[n+]1C | 0
CCOc1ccc(C(=O)Nc2cc(Cl)cc(Cl)c2)cc1Cl | 6
CCOc1ccc(C(=O)Nc2ccc(Cl)c(-c3nc4ccccc4[nH]3)c2)cc1Cl | 65*
